Experimental data published in PubChem BioAssay AID1159580 (chemical genetic matrix, 2015).
The campaign covered roughly 5,500 compounds. About 2,000 (36%) were called active. Not shown: some 18% with an inconclusive outcome. Some of the results follow. A number with no mark means an inactive call. No stated cut-off is given here; in the data, active means normalized growth mostly below about 0.91 (no sharp cut-off); inconclusive means no clear call, values can overlap the other calls; inactive means mostly above about 0.92.

Assay: chemical genetic growth profiling, strain panel (AID 1159580);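 further: tested at 20 µM; growth read once vehicle control cultures reached saturation at 30 °C; 1 = growth at the plate median or of vehicle wells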
Details: S. cerevisiae deletion strains, growth OD

For `[Li+]`, the normalized growth (locus YAL013W, strain DEP1, stronger effect = lower value) was 1.01, the normalized growth (locus YAL040C, strain CLN3, stronger effect = lower value) was 0.996 and the normalized growth (locus YCL061C, strain MRC1 (second series), stronger effect = lower value) was 1.01. For the same molecule, the normalized growth (locus YDR150W, strain NUM1, stronger effect = lower value) was 1.02, the normalized growth (locus YDR363W, strain ESC2, stronger effect = lower value) was 1.01 and the normalized growth (locus YER002W, strain NOP16, stronger effect = lower value) was 1. For the same molecule, the normalized growth (locus YGR229C, strain SMI1, stronger effect = lower value) was 1.02, the normalized growth (locus YMR307W, strain GAS1, stronger effect = lower value) was 0.994 and the normalized growth (locus YNL175C, strain NOP13, stronger effect = lower value) was 1. For the same molecule, the normalized growth (locus YNL197C, strain WHI3, stronger effect = lower value) was 1.02, the normalized growth (locus YNL224C, strain SQS1, stronger effect = lower value) was 1 and the normalized growth (locus YOR083W, strain WHI5 (second series), stronger effect = lower value) was 1.01. For the same molecule, the normalized growth (locus YPL241C, strain CIN2, stronger effect = lower value) was 1.01.

In the case of `c1ccc(-c2ccc(C(c3ccccc3)n3ccnc3)cc2)cc1` (configuration not stated), the normalized growth (locus YAL021C, strain ccr4, stronger effect = lower value) is reported as 0.0644 (active), the normalized growth (locus YAL026C, strain drs2, stronger effect = lower value) is reported as 0.0618 (active) and the normalized growth (locus YAL030W, strain snc1, stronger effect = lower value) is reported as 0.0587 (active). The normalized growth (locus YBL061C, strain skt5, stronger effect = lower value) was 0.0709 (active), the normalized growth (locus YBR009C, strain hhf1, stronger effect = lower value) was 0.0624 (active) and the normalized growth (locus YBR023C, strain chs3, stronger effect = lower value) was 0.0697 (active). For the same molecule, the normalized growth (locus YBR171W, strain sec66, stronger effect = lower value) was 0.0929 (active), the normalized growth (locus YBR231C, strain swc5, stronger effect = lower value) was 0.0689 (active) and the normalized growth (locus YBR279W, strain paf1, stronger effect = lower value) was 0.0719 (active). The normalized growth (locus YCL011C, strain gbp2, stronger effect = lower value) was 0.0606 (active), the normalized growth (locus YCL016C, strain dcc1, stronger effect = lower value) was 0.0733 (active) and the normalized growth (locus YCL069W, strain vba3, stronger effect = lower value) was 0.066 (active). For the same molecule, the normalized growth (locus YCR088W, strain abp1, stronger effect = lower value) was 0.0692 (active), the normalized growth (locus YDL005C, strain med2, stronger effect = lower value) was 0.0767 (active) and the normalized growth (locus YDL040C, strain nat1, stronger effect = lower value) was 0.0668 (active). For the same molecule, the normalized growth (locus YDR001C, strain nth1, stronger effect = lower value) was 0.067 (active), the normalized growth (locus YDR069C, strain doa4, stronger effect = lower value) was 0.0703 (active) and the normalized growth (locus YDR137W, strain rgp1, stronger effect = lower value) was 0.127 (active). For the same molecule, the normalized growth (locus YDR159W, strain sac3, stronger effect = lower value) was 0.0937 (active), the normalized growth (locus YDR195W, strain ref2) was 0.13 (active) and the normalized growth (locus YDR297W, strain sur2, stronger effect = lower value) was 0.0659 (active). For the same molecule, the normalized growth (locus YDR334W, strain swr1, stronger effect = lower value) was 0.0716 (active), the normalized growth (locus YDR335W, strain msn5, stronger effect = lower value) was 0.0638 (active) and the normalized growth (locus YDR392W, strain spt3, stronger effect = lower value) was 0.0713 (active). For the same molecule, the normalized growth (locus YEL003W, strain gim4, stronger effect = lower value) was 0.0535 (active), the normalized growth (locus YEL037C, strain rad23, stronger effect = lower value) was 0.0622 (active) and the normalized growth (locus YEL061C, strain CIN8 (second series), stronger effect = lower value) was 0.0652 (active). For the same molecule, the normalized growth (locus YER015W, strain faa2, stronger effect = lower value) was 0.0699 (active), the normalized growth (locus YER016W, strain bim1, stronger effect = lower value) was 0.0698 (active) and the normalized growth (locus YER111C, strain swi4, stronger effect = lower value) was 0.0902 (active). For the same molecule, the normalized growth (locus YER155C, strain BEM2 (second series), stronger effect = lower value) was 0.0914 (active), the normalized growth (locus YFR010W, strain ubp6, stronger effect = lower value) was 0.0846 (active) and the normalized growth (locus YGL167C, strain pmr1, stronger effect = lower value) was 0.124 (active). For the same molecule, the normalized growth (locus YGL173C, strain kem1, stronger effect = lower value) was 0.0886 (active), the normalized growth (locus YGL227W, strain vid30, stronger effect = lower value) was 0.077 (active) and the normalized growth (locus YGL240W, strain doc1, stronger effect = lower value) was 0.108 (active). The normalized growth (locus YGL253W, strain hxk2, stronger effect = lower value) was 0.0596 (active), the normalized growth (locus YHR013C, strain ard1, stronger effect = lower value) was 0.105 (active) and the normalized growth (locus YHR027C, strain rpn1, stronger effect = lower value) was 0.0776 (active). The normalized growth (locus YHR030C, strain SLT2, stronger effect = lower value) was 0.105 (active), the normalized growth (locus YHR079C, strain IRE1, stronger effect = lower value) was 0.13 (active) and the normalized growth (locus YHR142W, strain chs7, stronger effect = lower value) was 0.0799 (active). The normalized growth (locus YJL092W, strain hpr5, stronger effect = lower value) was 0.0642 (active), the normalized growth (locus YJL095W, strain BCK1 (second series), stronger effect = lower value) was 0.0592 (active) and the normalized growth (locus YJL095W, strain BCK1, stronger effect = lower value) was 0.127 (active). For the same molecule, the normalized growth (locus YJL115W, strain asf1, stronger effect = lower value) was 0.087 (active), the normalized growth (locus YJL129C, strain trk1, stronger effect = lower value) was 0.102 (active) and the normalized growth (locus YJL154C, strain vps35, stronger effect = lower value) was 0.0754 (active). The normalized growth (locus YJL164C, strain tpk1, stronger effect = lower value) was 0.0615 (active), the normalized growth (locus YJL166W, strain qcr8, stronger effect = lower value) was 0.0657 (active) and the normalized growth (locus YJL187C, strain SWE1, stronger effect = lower value) was 0.0683 (active). For the same molecule, the normalized growth (locus YJR066W, strain TOR1, stronger effect = lower value) was 0.0151 (active), the normalized growth (locus YKL160W, strain elf1, stronger effect = lower value) was 0.0739 (active) and the normalized growth (locus YKR026C, strain gcn3, stronger effect = lower value) was 0.0725 (active). For the same molecule, the normalized growth (locus YKR091W, strain srl3, stronger effect = lower value) was 0.066 (active), the normalized growth (locus YLL001W, strain dnm1, stronger effect = lower value) was 0.0668 (active) and the normalized growth (locus YLL026W, stronger effect = lower value) was 0.0595 (active). For the same molecule, the normalized growth (locus YLL041C, strain sdh2, stronger effect = lower value) was 0.0629 (active), the normalized growth (locus YLR027C, strain aat2, stronger effect = lower value) was 0.0596 (active) and the normalized growth (locus YLR113W, strain HOG1, stronger effect = lower value) was 0.164 (active). For the same molecule, the normalized growth (locus YLR221C, strain rsa3, stronger effect = lower value) was 0.0622 (active), the normalized growth (locus YLR258W, strain gsy2, stronger effect = lower value) was 0.0654 (active) and the normalized growth (locus YLR262C, strain YPT6 (second series), stronger effect = lower value) was 0.0894 (active). The normalized growth (locus YLR320W, strain mms22, stronger effect = lower value) was 0.0767 (active), the normalized growth (locus YLR342W, strain FKS1, stronger effect = lower value) was 0.0755 (active) and the normalized growth (locus YLR357W, strain rsc2, stronger effect = lower value) was 0.128 (active). For the same molecule, the normalized growth (locus YLR370C, strain arc18, stronger effect = lower value) was 0.0619 (active), the normalized growth (locus YLR384C, strain iki3, stronger effect = lower value) was 0.0674 (active) and the normalized growth (locus YML120C, strain ndi1, stronger effect = lower value) was 0.0564 (active). For the same molecule, the normalized growth (locus YMR058W, strain fet3, stronger effect = lower value) was 0.068 (active), the normalized growth (locus YMR125W, strain sto1, stronger effect = lower value) was 0.082 (active) and the normalized growth (locus YMR129W, stronger effect = lower value) was 0.0621 (active). For the same molecule, the normalized growth (locus YMR205C, strain PFK2, stronger effect = lower value) was 0.0925 (active), the normalized growth (locus YMR231W, strain pep5, stronger effect = lower value) was 0.179 (active) and the normalized growth (locus YNL071W, strain lat1, stronger effect = lower value) was 0.0616 (active). The normalized growth (locus YNL183C, strain NPR1, stronger effect = lower value) was 0.0338 (active), the normalized growth (locus YNL209W, strain ssb2, stronger effect = lower value) was 0.0868 (active) and the normalized growth (locus YNL248C, strain rpa49, stronger effect = lower value) was 0.0877 (active). The normalized growth (locus YNL322C, strain KRE1 (second series), stronger effect = lower value) was 0.08 (active), the normalized growth (locus YNR049C, strain mso1, stronger effect = lower value) was 0.0653 (active) and the normalized growth (locus YOR001W, strain rrp6, stronger effect = lower value) was 0.075 (active). The normalized growth (locus YOR070C, strain gyp1, stronger effect = lower value) was 0.0635 (active), the normalized growth (locus YOR080W, strain dia2, stronger effect = lower value) was 0.0729 (active) and the normalized growth (locus YOR083W, strain WHI5, stronger effect = lower value) was 0.0687 (active). The normalized growth (locus YOR106W, strain vam3, stronger effect = lower value) was 0.0685 (active), the normalized growth (locus YOR231W, strain MKK1, stronger effect = lower value) was 0.141 (active) and the normalized growth (locus YOR265W, strain rbl2, stronger effect = lower value) was 0.0651 (active). For the same molecule, the normalized growth (locus YOR270C, strain vph1, stronger effect = lower value) was 0.0985 (active), the normalized growth (locus YOR290C, strain snf2, stronger effect = lower value) was 0.0719 (active) and the normalized growth (locus YPL051W, strain arl3, stronger effect = lower value) was 0.0743 (active). For the same molecule, the normalized growth (locus YPL078C, strain atp4, stronger effect = lower value) was 0.07 (active), the normalized growth (locus YPL106C, strain sse1, stronger effect = lower value) was 0.116 (active) and the normalized growth (locus YPL240C, strain hsp82, stronger effect = lower value) was 0.0631 (active). For the same molecule, the normalized growth (locus YPL256C, strain CLN2, stronger effect = lower value) was 0.153 (active).
